Wee1 degr inh: Wee1 degradation inhibitors, primary screen, cell-based, HeLa, Wee1K328M-luciferase, luminescence; reporter increase, % at 5 µM; hit rate 1.2% among 220,000; Wee1-like protein kinase (Homo sapiens), P30291; HeLa Luc-Wee1K328M stability; 100% = proteasome inhibitor MG132 effect;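 active = activation above the mean of all tested compounds plus 3 SD, set per screening run, cut at about 8.8% in these data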;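 note: cells exposed to compound for 20 h before luminescence read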
NCF1 inh: p47phox/p22phox peptide binding inhibitors, primary screen, biochemical, uHTS, NADPH oxidase regulatory subunit; hit rate 0.53% among 220,000; Neutrophil cytosol factor 1 (Homo sapiens), P14598; fluorescence polarization, 2 h; AID 1274, 2008; inhibition, % at 24.7 µM;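 active = inhibition above about 30%, limit read from the data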
Target sequence (P14598 whole entry, looked up): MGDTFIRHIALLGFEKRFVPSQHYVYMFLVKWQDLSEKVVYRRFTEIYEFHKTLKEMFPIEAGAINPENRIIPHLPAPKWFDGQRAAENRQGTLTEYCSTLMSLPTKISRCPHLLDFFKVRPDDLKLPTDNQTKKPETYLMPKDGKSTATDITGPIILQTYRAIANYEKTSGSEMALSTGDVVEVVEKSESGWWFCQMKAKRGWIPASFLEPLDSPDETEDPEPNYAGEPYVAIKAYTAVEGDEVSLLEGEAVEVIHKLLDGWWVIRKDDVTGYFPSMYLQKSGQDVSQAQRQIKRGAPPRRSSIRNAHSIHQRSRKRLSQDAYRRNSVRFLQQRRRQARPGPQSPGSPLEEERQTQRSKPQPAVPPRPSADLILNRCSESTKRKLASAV
EP2 modulator: EP2 receptor modulators, cAMP readout, primary screen, cell-based, HTRF cAMP, PGE2 stimulation | Prostaglandin E2 receptor EP2 subtype (Homo sapiens), P43116 | EP2-expressing cells, cAMP HTRF FRET, PGE2 co-stimulation | induction, % at 25 µM | hit rate 0.83% among 260,000;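 active = compounds whose cAMP rise, as percent of the full-agonist control response, exceeds 60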;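 note: rat C6 glioma line stably carrying human EP2 under a CMV promoter; the protocol text gives 20 µM as final concentration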
HSV augment: enhancers of HSV replication in host cells, fold increase, host cell viability; maximum fold increase; HSV replication augmentation in cells; hit rate 0.005% among 220,000; in the data active = maximum fold increase above about 1.5; tested in PC3 cells
Furin inh: human furin inhibitors, primary screen, biochemical, fluorescence intensity. P09958. purified furin, fluorogenic substrate cleavage. inhibition, % at 20 µM or 30 µM. hit rate 0.061% among 220,000; in the data active = inhibition above about 25%
EP2 antag: human EP2 receptor antagonists, primary screen, TR-FRET cAMP, C6 glioma cells | C6 glioma cells expressing human EP2; cells stimulated with saturating PGE2 | inhibition, % at 25 µM | hit rate 0.52% among 260,000 | Prostaglandin E2 receptor EP2 subtype (Homo sapiens), P43116 | AID 1422, 2008;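 active = percent inhibition above 40 after rounding to a whole number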;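 note: rat C6 glioma host cells with rolipram phosphodiesterase inhibitor present; the protocol text gives 20 µM as final concentration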
Large screens that a line does not name were inactive; ! = not confirmed by another sample. Shown are actives, neighbours in structure and some others; about 2.8% of the full set was active somewhere.

O=S(=O)(O)c1ccc2c(N=Nc3cccc4ccccc34)c(O)c(S(=O)(=O)O)cc2c1	EP2 antag 57 (no result: Wee1 degr inh, NCF1 inh, HSV augment, Furin inh)
O=C(O)c1ccc(Oc2ccccc2)o1	EP2 modulator 69.6
Cc1ccc(-c2cc3ccccc3nc2N2CCCC2)cc1	EP2 modulator 62.0
COc1cc(C2NC(=O)NC(C)=C2C(=O)Nc2ccc(F)cc2)cc(OC)c1OC (centres undefined)	none (no result: Wee1 degr inh, NCF1 inh, HSV augment, Furin inh)
COc1ccc(-c2nn3c(C4CCCCC4)nnc3s2)cc1OC	EP2 modulator 61
Cc1ccc(Nc2c(F)c(F)c(F)c(F)c2C(=O)O)cc1	Wee1 degr inh 13
O=C1CCCCC1Sc1nnc(Nc2ccccc2)s1 (centres undefined)	Wee1 degr inh 8.9
CC(c1cccc(F)c1)n1cc(C(=O)NCc2ccncc2)nn1 (centres undefined)	none (no result: Wee1 degr inh, NCF1 inh, HSV augment, Furin inh, EP2 antag)
COc1ccc(O)c(C(=O)CC(=O)c2ccccc2C)c1	Wee1 degr inh 8.9
CC(C)(C)OC(=O)N1CCC[C@@H](CNC(=O)c2cccs2)C1	none (no result: Wee1 degr inh, NCF1 inh, HSV augment, Furin inh)
Cc1ccc(OCC(=O)NC2=NCCS2)cc1	NCF1 inh 47
CCn1c(N2CCC(C(=O)NCCN3CCOCC3)CC2)nc2ccccc21	none (no result: Wee1 degr inh, NCF1 inh, HSV augment, Furin inh, EP2 antag)
CC[n+]1c(/C=C2\Sc3ccccc3N2C)ccc2cccc(C)c21	EP2 antag 107 (no result: HSV augment)
O=C(O)c1ccc(/C=N/NC(=O)c2ccc(F)cc2)cc1	none
O=C(Nc1ccccc1F)c1cnccn1	none
COCCCN(Cc1ccccn1)CC1(c2ccc(Cl)cc2)CCCC1	none (no result: Wee1 degr inh, NCF1 inh, HSV augment, Furin inh)
CC(C)C(=O)c1cn(CC(=O)Nc2ccccc2)c2ccccc12	none (no result: Wee1 degr inh, NCF1 inh, HSV augment, Furin inh)
CCOC(=O)c1cc2sc(C)cc2n1CC(=O)N1CCCCCC1	none (no result: Wee1 degr inh, NCF1 inh, HSV augment, Furin inh)
N#Cc1nc(-c2ccc(Cl)cc2)oc1NCC1CCCO1 (centres undefined)	Wee1 degr inh 11
Cc1ccc2nc(/C(C#N)=C/c3cn[nH]c3-c3ccc(F)cc3)[nH]c2c1	Furin inh 28
O=C(CN1CCC(O)(c2cccnc2)CC1)NCCc1c[nH]c2ccccc12	none (no result: Wee1 degr inh, NCF1 inh, HSV augment, Furin inh, EP2 antag)
COc1cc2cc(C(=O)O)n(C)c2c(OC)c1OC	NCF1 inh 60
COc1cccc(C(=O)NC(=S)Nc2ccc3oc(=O)ccc3c2)c1	NCF1 inh 37, HSV augment inconclusive
O=C(Nc1ccc2nc(-c3ccccn3)[nH]c2c1)C1CCCCC1	NCF1 inh 40
O=C(Cc1ccc(Cl)cc1)Nc1ccc(NC(=O)c2cccs2)cc1	Wee1 degr inh 9.7
CC(C)c1nc2ccccc2c2nn(CC(=O)NC3CCCCC3)c(=O)n12	none (no result: Wee1 degr inh, NCF1 inh, HSV augment, Furin inh)
CC(=O)Nc1ccc2nc(NC(=O)c3ccc(C)c(C)c3)sc2c1	none (no result: Wee1 degr inh, NCF1 inh, HSV augment, Furin inh)
COc1ccc(NC(=O)Cc2ccc(Cl)c(Cl)c2)cn1	none
O=C(O)CCCCCC[C@H]1C(=O)NC(=O)N1CC[C@@H](O)C1CCCCC1	EP2 modulator 100 (no result: Wee1 degr inh, NCF1 inh, HSV augment, Furin inh)
O=S1(=O)CC2NC(=S)N(c3cccc(Br)c3)C2C1 (centres undefined)	EP2 modulator 70
O=C(CSc1nnc(-c2ccncc2)n1Cc1ccccc1)N1CCCC1	none (no result: Wee1 degr inh, NCF1 inh, HSV augment, Furin inh)
O=C(Cc1ccc(F)cc1)N(c1ccc(F)cc1)C1C=CS(=O)(=O)C1 (centres undefined)	NCF1 inh 35
COC(=O)C1=C(N)Oc2cc(C)n(Cc3cccnc3)c(=O)c2C1c1cccc(OC)c1OC (centres undefined)	Wee1 degr inh 9.2
Cc1cccc(C)c1N(CC(=O)N1CCN(C)CC1)S(C)(=O)=O	EP2 modulator 64
CC(C)(C)c1ccc(C(=O)N2CCNCC2)cc1	NCF1 inh 38
CC(C)(C)NC(=O)NC(=O)CN1CCN(Cc2ccccc2)CC1	none
COc1ccc(OCC(=O)Nc2ccc(S(=O)(=O)N3CCOCC3)cc2)cc1	none
Cc1cc(C)c2c(=O)n(CC(=O)NC3CCCC3)sc2n1	NCF1 inh 42, EP2 antag 118
Cc1ccc(C)c(CN2C(=O)C3(OCCCO3)c3ccccc32)c1	EP2 modulator 62
O=C1Nc2ccc(F)cc2C12Nc1ccccc1-c1nnc(SCc3ccccc3F)nc1O2 (centres undefined)	NCF1 inh 43 (no result: EP2 antag)
CCc1nn(Cn2nnc3ccccc32)c(=O)c2cc3sccc3n12	none (no result: Wee1 degr inh, NCF1 inh, HSV augment, Furin inh, EP2 antag)
COC(=O)[C@@H]1CN(C(=O)Cn2nnc3ccccc32)C[C@H]1c1ccc(OC)cc1	none (no result: Wee1 degr inh, NCF1 inh, HSV augment, Furin inh)
O=C(Nc1cccc([N+](=O)[O-])c1)c1ccc2nc(N3C(=O)CCC3=O)sc2c1	EP2 antag 85
CCOc1ccc2cc(C3CC(c4ccco4)=NN3S(=O)(=O)c3ccccc3)c(Cl)nc2c1 (centres undefined)	none
CCN1CCN(CCc2nc3cc([N+](=O)[O-])ccc3n2C)CC1	Wee1 degr inh 9.3
CS(=O)(=O)N(CC(=O)NCc1ccncc1)c1ccccc1Cl	none (no result: Wee1 degr inh, NCF1 inh, HSV augment, Furin inh)
Cc1nn(CC(=O)N2C3CCC2CC(c2ccc(F)cc2)C3)c(=O)c2ccccc12 (centres undefined)	none (no result: Wee1 degr inh, NCF1 inh, HSV augment, Furin inh)
CCNc1nc(NC(C)(C)C)nc(OCC)n1	none (no result: Wee1 degr inh, NCF1 inh, HSV augment, Furin inh)
CCSS(=O)(=O)c1cccc2cccnc12	NCF1 inh 51.9
Cc1ccc(-c2cc(C(=O)N/N=C/c3c(C)nn(-c4ccccc4)c3C)[nH]n2)cc1	none (no result: HSV augment, EP2 antag)
Cc1nnc(SCC(=O)n2c3c(c4ccccc42)CCCC3)s1	EP2 modulator 64.3
CCn1c2cc(C)oc2c2cnn(Cc3ccccc3F)c(=O)c21	none (no result: Wee1 degr inh, NCF1 inh, HSV augment, Furin inh, EP2 antag)
O=C(O)c1ccccc1NC(=O)c1c2c(n3ccccc13)C(=O)c1ccccc1C2=O	none (no result: Wee1 degr inh, NCF1 inh, HSV augment, Furin inh)
COc1ccc(-c2cc(-c3ccc(Br)cc3)nc(N)c2C#N)cc1OC	none (no result: Wee1 degr inh, NCF1 inh, HSV augment, Furin inh)
CN(C)c1ncc(CN(Cc2ccc(F)cc2)C2CC(C)(C)NC(C)(C)C2)cn1	none (no result: Wee1 degr inh, NCF1 inh, HSV augment, Furin inh)
Cc1cc(C)c(NC(=O)COC(=O)c2cccc3c2C(=O)c2ccccc2C3=O)c(C)c1	none
O=C1/C(=C/c2cccnc2)Sc2ccccc21	EP2 antag 49
O=C(O)c1c(Cl)c(Cl)c(Cl)c(Cl)c1C(=O)Nc1ccc2cn[nH]c2c1	EP2 antag 57.8 (no result: Wee1 degr inh, NCF1 inh, HSV augment, Furin inh)
Cc1cc(Cc2cc(C)cc(C(C)(C)C)c2O)c(O)c(Cc2cc(C)cc(C(C)(C)C)c2O)c1	EP2 antag 41 (no result: Wee1 degr inh, NCF1 inh, HSV augment, Furin inh)
Cc1nn(-c2ccccc2)c(Cl)c1C(=O)N1CCN(c2ncnc3c2cnn3-c2ccccc2)CC1	EP2 antag 40.2
